# High-throughput results from PubChem BioAssay.
# MITF TRPM1 inh – inhibitors of MITF-dependent TRPM1 promoter reporter, primary screen, cell-based, SK-MEL-5, single point, luciferase | SK-MEL-5 TRPM1 promoter luciferase, 24 h | inhibition, % at 12.5 µM | hit rate 0.83% among 330,000 | AID 488899, 2010;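 active = mean inhibition across replicates of 60% or more, whatever share of single replicates reaches that level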
# Shn3 3UTR inh – reduction of Shn3 3'UTR firefly luciferase signal, primary screen, Schnurri-3 inhibitor project, cell-based, Clone20 osteoblasts, set 2. Clone20 osteoblast Shn3 3'UTR firefly luciferase, 24 h. inhibition, % at 12.5 µM. hit rate 0.52% among 360,000;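 active = mean inhibition of at least 75% with every replicate also reaching 75%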
# PAX8 reporter – inhibitors of PAX8-driven TPO luciferase reporter, primary screen, RMG-I cells, single concentration | SteadyGlo, 24 h | hit rate 1.2% among 360,000 | inhibition, % at 12.6 µM;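 active = mean replicate inhibition at least 60% with every replicate also reaching 60%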;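 also: luciferase light reporting Pax8 driven TPO promoter activity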
# Peg3 promoter – Peg3 promoter-driven luciferase inhibitors, primary screen, cell-based, HeLa, luciferase luminescence; HeLa PEG-Prom luciferase reporter, overnight; inhibition, % at 20 µM; hit rate 1.7% among 360,000; AID 588405, 2011;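 active = inhibition of at least 50% at 20 µM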
# ABHD5 PLIN5 PPI – ABHD5-PLIN5 interaction inhibitors, primary screen, cell lysate, split luciferase complementation, luminescence. AID 602281, 2012. Split G. princeps luciferase complementation, 4 h. inhibition, % at 4 µM. Perilipin-5 (Homo sapiens) + 1-acylglycerol-3-phosphate O-acyltransferase ABHD5 (Homo …. hit rate 0.78% among 360,000;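 active = inhibition above the mean inhibition across every tested compound plus 3 SD, cut at about 22% in these data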
# EWS-Fli inh – EWS/Fli-driven NR0B1 reporter inhibitors, primary screen, A673 cells, NR0B1 luciferase, luminescence, MLPCN library | viability-normalised | inhibition, % at 12.6 µM | hit rate 0.67% among 350,000 | AID 651661, 2012;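 active = mean inhibition of at least 50% after viability correction, with every replicate also passing that limit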;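 also: firefly luciferase signal divided by Alamar Blue viability fluorescence both relative to DMSO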
# Hits are given with their value; . = inactive; ? = inconclusive; / = no result given; ! = not confirmed by another sample. Rows were chosen to be rich in hits. Some 3% of all compounds tested hit in one or more screens of this group.
SMILES,MITF TRPM1 inh,Shn3 3UTR inh,PAX8 reporter,Peg3 promoter,ABHD5 PLIN5 PPI,EWS-Fli inh
CC(C)CNC(=O)[C@@H]1c2ccccc2C(=O)N(CC23CC4CC(CC(C4)C2)C3)[C@H]1c1ccc(CO)cc1,/,/,.,/,/,.
C/C(=N/NC(=O)c1ccc(C(C)(C)C)cc1)c1ccccn1,.,.,.,.,.,.
C[C@@H]1CN([C@H](C)CO)C(=O)Cc2cc(NC(=O)NC3CCCCC3)ccc2O[C@H]1CN(C)C(=O)Nc1ccc(C(F)(F)F)cc1,/,/,.,/,/,.
Cc1nc(N2CCN(S(=O)(=O)c3ccccc3C#N)CC2)c2c(-c3cccs3)csc2n1,.,.,72,.,.,.
CC(NCC(O)COc1ccc(S(=O)(=O)N2CCOCC2)cc1)c1ccccc1 (stereo not given),.,.,.,.,.,.
COc1ccccc1-c1nnc(Sc2nc([N+](=O)[O-])nn2C)o1,.,.,/,65.7,.,/
Cc1cc2[nH]c3c(c[n+](C)c4ccccc34)c2cc1C,100.8,.,111.0,103.8,.,82.5
CCn1c(C)nc2cc(-c3nnc(-c4c(-c5ccccc5)noc4C)o3)ccc21,.,86,/,.,.,/
CCOC(=O)Nc1oc2ccccc2c(=O)c1C,.,.,.,.,.,/
C[C@H](CO)N1C[C@H](C)[C@H](CN(C)S(=O)(=O)c2ccc(C(F)(F)F)cc2)OCc2ccccc2-c2c(n(C)c3ccccc23)C1=O,/,/,.,/,/,.
CCN(CC)c1ccc(/C=N/Nc2nc3ccccc3[nH]2)cc1,.,.,81,.,.,/
C[C@@H]1CN([C@H](C)CO)C(=O)c2cc(NS(=O)(=O)c3ccc(Cl)cc3)ccc2O[C@@H](C)CCCCO[C@@H]1CN(C)S(=O)(=O)c1ccc(F)cc1,/,/,.,/,/,.
COc1ccc(Cc2nnc(N/N=C/c3ccc(O)cc3)[nH]c2=O)cc1OC,.,88.2,.,59.5,.,/
Cc1cc(CN(C)C(=O)c2cc(COc3ccc4ncccc4c3)on2)on1,.,.,91.2,.,.,.
CN1CCc2cc3c(c4c2[C@H]1[C@H](O)c1ccccc1-4)OCO3,.,.,.,66,.,.
COc1ccc2c3c(n(C)c2c1)[C@H](CO)N(C(=O)c1cccnc1)CC31CCN(C(=O)c2cccnc2)CC1,/,/,/,/,/,.
CCCCC[n+]1cccc2c3ccccc3ccc21,.,.,.,.,.,.
O=C(NC[C@@H]1CC[C@H]2[C@H](CN2S(=O)(=O)c2ccccc2)O1)NC1CCCCC1,/,/,/,/,/,.
O=C(C[C@H]1C[C@@H]2c3cc(NC(=O)C4CCC4)ccc3O[C@@H]2[C@@H](CO)O1)NCC(F)(F)F,/,/,.,/,/,.
CCC(=O)N1[C@@H]2Cn3c(cccc3=O)[C@H]1[C@@H](C(=O)NC1CCCC1)[C@@H]2CO,/,/,/,/,/,.
O=C(Nc1ccc([N+](=O)[O-])cc1Cl)c1cc(Cl)ccc1O,74,95,.,.,.,.
C=CCN1C(=O)[C@]2(O[C@H](CCO)[C@@H]([Si](C)(C)c3ccc(OC)cc3)[C@@H]2C)c2cc(I)ccc21,/,/,105,/,/,.
CN(c1cccc(Cl)c1)S(=O)(=O)c1cccc(C(=O)Nc2nc3ccccc3[nH]2)c1,.,.,71,76,.,.
Cn1c(Sc2ccc(Cl)cc2)c(C=O)c2ccccc21,.,.,/,53.8,.,/
CC(C)(C)OC(=O)NCc1ccc(NC(=O)c2nc[nH]c2C(=O)NCCCCNC(=O)c2[nH]cnc2C(=O)Nc2ccc(CNC(=O)OC(C)(C)C)cc2)cc1,.,.,/,93.3,.,/
SMILES,MITF TRPM1 inh,Shn3 3UTR inh,PAX8 reporter,Peg3 promoter,ABHD5 PLIN5 PPI,EWS-Fli inh
CC1(C)CSC(=NCc2ccccc2)N1C(=O)c1cccc([N+](=O)[O-])c1,.,.,69,.,.,.
CC1CCN(CC2C(=O)O[C@@H]3C[C@@]4(C)CCC[C@H](C)C4=C[C@H]23)CC(C)(C)C1 (stereo not given in full),74,.,?,.,.,.
CO[C@H]1CN(C)C(=O)c2cc(NC(=O)CC(F)(F)F)ccc2OC[C@@H](C)N(C(=O)C2CC2)C[C@H]1C,/,/,.,/,/,.
COc1cccc(-c2ccc(C3[C@@H]4CN(Cc5cccc(F)c5)C[C@H]3N4)cc2)c1 (stereo not given in full),/,/,75.3!,/,/,.
Cc1csc2sc(-c3ccnc(SCC(=O)NCc4ccccc4)n3)c(C)c12,.,.,.,.,.,55
Cc1ccccc1-c1ccccc1[C@H]1[C@@H](C#N)N(C(=O)c2ccccc2)[C@H]1CO,/,/,/,/,/,.
CC(C)C(=O)N(c1ccc2oc(=O)sc2c1)S(=O)(=O)c1ccccc1,.,.,/,.,.,.
c1ccc(CNc2nc(NCc3cccs3)nc3ccsc23)cc1,/,.,.,.,.,.
COc1ccc(CN(C)C(=O)c2cccc(NC(=O)CC3SC(N4CCCCC4)=NC3=O)c2)c(OC)c1 (stereo not given),63.3,.,.,54.2,.,.
O=C1c2ccccc2C(=Cc2cccnc2)c2ccccc21,/,.,.,.,.,.
C[C@H](CO)N1C[C@H](C)[C@H](CN(C)Cc2ccc(C(=O)O)cc2)Oc2c(NS(C)(=O)=O)cccc2C1=O,/,/,/,/,/,.
COc1ccccc1/C=N/NC(=O)C(=O)Nc1ccccc1OC(F)(F)C(F)F,.,.,.,.,.,.
COc1ccccc1-c1ccc2c(c1)O[C@H](CN(C)CC1CC1)[C@H](C)CN([C@@H](C)CO)S2(=O)=O,/,/,/,/,/,.
O=C1N=c2ccccc2=C1c1sc(=S)n(NC(=O)c2ccccc2)c1O,.,/,.,.,.,.
CCC(=O)Nc1ccc2c(c1)OC[C@@H](C)N(CC1CCCCC1)C[C@H](C)[C@H](OC)CN(C)C2=O,/,/,.,/,/,.
CCOC(=O)Cn1cc(/C=C/[N+](=O)[O-])c2ccccc21,.,.,.,.,.,.
CCCCn1c(=O)[nH]c(=O)c2c1nc(Cn1ncc(Cl)c(Cl)c1=O)n2CCC,92,98,97,104,.,.
